High-throughput results as filed in PubChem.
TGFb SMAD3 inh: qHTS for Inhibitors of TGF-b; HepG2 CAGA-GFP TGF-b/SMAD3 reporter, GFP fluorescence, 18 h; TGF-beta stimulated, 500 pg/mL final; Potency, µM (top dose mostly 46.1 µM), for inactives: at the top dose activity, negative = inhibition, most hits filed as inhibitors; 410,000 compounds, 1.2% hits; further: potency means the concentration at half of the fitted maximal effect; on the % scale 0 is the no-effect control and ±100 the full control effect; nearly all actives have a fitted effect of over 65% in size
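HEPG2 CAGA-GFP cells (1000/well, DMEM with 1% FBS) were pre-incubated 2 h at 37 degrees C, given compound by pin tool, then stimulated with TGF-beta at 500 pg/mL final for 18 h before per-cell GFP fluorescence imaging.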
TDP1 cell noCPT: qHTS for Inhibitors of human tyrosyl-DNA phosphodiesterase 1 (TDP1): qHTS in cells in absence of CPT | Potency, µM (doses to about 46.2 µM), without a hit: at the highest dose activity change, negative = growth inhibition, actives largely listed as inhibitors | 420,000 compounds, 15% hits | DT40 Tdp1-/- hTDP1 cells, no CPT, ATP luminescence, 48 h; further: potency means the concentration at half of the fitted maximal effect; on the % scale 0 is the no-effect control and ±100 the full control effect; nearly all actives have a fitted effect of over 55% in size
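Growth of hTDP1-complemented DT40 Tdp1-knockout cells is measured by ATP luminescence after at least 48 hr compound exposure at 37 °C, with DMSO substituting for the 20 nM CPT used in the parallel screen.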
IL-1B inflam inh: qHTS for Inhibitors of Inflammasome Signaling: IL-1-beta AlphaLISA Primary Screen; THP-1 LPS/ATP IL-1B secretion, AlphaLISA, 16 h; stronger effect = lower value; activity change, % at 57.5 µM; 360,000 compounds, 4.7% hits; in the data active means activity change below about -50%; inconclusive means mostly about -30% to -49%; further: on the % scale 0 is the no-effect control and ±100 the full control effect
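Secreted IL-1B measured by AlphaLISA bead assay after 16 h compound exposure of THP-1 cells; compounds (final up to 57.5 uM) added 1 h before LPS (250 ng/mL) and ATP (1.25 mM) stimulation; lower signal means less secretion.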
HepG2 tox: qHTS for Inhibitors of TGF-b: Cytotox Counterscreen; Potency, µM (highest dose often 46.1 µM), inactives show at the highest dose activity change, negative = cytotoxicity, most hits filed as cytotoxic; HepG2 CAGA-GFP viability, ATP luminescence, 18 h; 410,000 compounds, 0.76% hits; further: potency means the concentration at half of the fitted maximal effect
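HepG2 CAGA-GFP cells (1000/well, DMEM with 1% FBS) received compound, then TGF-beta at 500 pg/mL final, and were incubated 18 hours at 37 degrees C. Viability was read by CellTiter-Glo luminescence. Media-only wells were set as complete cell-killing and DMSO as no toxicity.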
TDP1 cell CPT: qHTS for Inhibitors of human tyrosyl-DNA phosphodiesterase 1 (TDP1): qHTS in cells in presence of CPT; 420,000 compounds, 12% hits; AID 686979, 2013; chicken DT40 Tdp1-/-;hTDP1 cells + 20 nM CPT, ATP luminescence, 48 h; Potency, µM (series often up to 46.2 µM), inactives show at the highest dose activity change, negative = growth inhibition, hits mostly inhibitors; further: potency means the concentration at half of the fitted maximal effect; on the % scale 0 is the no-effect control and ±100 the full control effect; nearly all actives have a fitted effect of over 55% in size
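Chicken DT40 Tdp1-/- cells stably complemented with human TDP1 were seeded at 400 cells/well in medium containing 20 nM camptothecin, exposed to pin-transferred compounds, and grown at 37 °C for at least 48 hr. Viability was read as ATP luminescence.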
TDP1 block: qHTS Assay for Inhibitors of Tyrosyl-DNA Phosphodiesterase (TDP1). Tyrosyl-DNA phosphodiesterase 1 (Homo sapiens), Q9NUW8. recombinant TDP1, AlphaScreen DNA substrate cleavage. Potency, µM (top dose mostly 130 µM), for the others: at the top dose activity change, negative = inhibition, hits mostly inhibitors. 350,000 compounds, 0.28% hits; further: potency means the concentration at half of the fitted maximal effect; on the % scale 0 is the no-effect control and ±100 the full control effect; nearly all actives have a fitted effect of over 40% in size
Target sequence (Q9NUW8 whole entry, looked up): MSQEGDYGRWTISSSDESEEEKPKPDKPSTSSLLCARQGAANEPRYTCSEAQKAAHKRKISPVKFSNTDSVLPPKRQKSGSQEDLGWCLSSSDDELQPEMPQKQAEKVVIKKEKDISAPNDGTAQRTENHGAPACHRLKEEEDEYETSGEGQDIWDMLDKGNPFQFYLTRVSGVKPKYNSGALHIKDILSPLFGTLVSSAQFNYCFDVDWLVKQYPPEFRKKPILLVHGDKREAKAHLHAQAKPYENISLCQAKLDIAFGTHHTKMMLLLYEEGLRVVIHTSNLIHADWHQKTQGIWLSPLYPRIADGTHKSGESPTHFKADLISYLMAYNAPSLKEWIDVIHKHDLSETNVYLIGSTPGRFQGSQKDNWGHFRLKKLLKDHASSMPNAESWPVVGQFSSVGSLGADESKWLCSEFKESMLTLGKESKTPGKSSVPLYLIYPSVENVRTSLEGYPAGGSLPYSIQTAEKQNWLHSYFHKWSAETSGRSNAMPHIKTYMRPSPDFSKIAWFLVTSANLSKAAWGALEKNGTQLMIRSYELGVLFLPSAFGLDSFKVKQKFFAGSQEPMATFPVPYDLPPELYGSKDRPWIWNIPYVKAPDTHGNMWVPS
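Recombinant human Tdp1 (E. coli-expressed, 1 nM final) preincubated with compounds 15 min at room temperature, then 5'-biotin/3'-phosphotyrosine-FITC DNA substrate (15 nM final) added for 5 min. AlphaScreen beads (10 ug/ml final) added 10 min; cleavage lowers signal.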
The depositor's hits bear a star; [ ] = remark or other dose. In the library only some 19% were active in any assay of this set; here they are far more common. Unless noted, the call rests on the fitted dose curve; in most records, active means well fitted curve in the direction sought with a large enough effect; inconclusive means small, poorly fitted or top-dose-only effect, or another doubt; inactive means no such curve, though single readings can be large; an effect the other way counts as inactive or inconclusive.

Screening COc1ccccc1-n1cnc2cc(C(=O)NC3CCCC3)ccc21 returned TGFb SMAD3 inh -9.6%, TDP1 cell noCPT inconclusive, IL-1B inflam inh 0.0, HepG2 tox 14.4%, TDP1 cell CPT inconclusive and TDP1 block 0.0%.
`COc1ccc(C(=O)N2CCCCC2c2cc(C(=O)NCc3ccc(F)cc3)no2)cc1` (stereo not given) gave TGFb SMAD3 inh -4.1%, TDP1 cell noCPT inconclusive, IL-1B inflam inh -10.5, HepG2 tox -16.8% and TDP1 cell CPT 16.4µM*.
For COc1cc(C(=O)Nc2sc3c(c2C#N)CCCC3)c(Br)c(OC)c1OC the results were TGFb SMAD3 inh -23.7%, TDP1 cell noCPT 3.26µM*, HepG2 tox -13.7%, TDP1 cell CPT inconclusive and TDP1 block 4.0%[12.3 µM].
`O=[N+]([O-])c1ccc(CNc2ccc(Cl)cc2)s1` gave TGFb SMAD3 inh inconclusive, TDP1 cell noCPT -13.7%, IL-1B inflam inh inconclusive, HepG2 tox -18.6%, TDP1 cell CPT -21.4% and TDP1 block 10.6%.
CCSc1ncc(Cl)c(C(=O)Nc2sc3c(c2C(=O)NCCOC)CCCC3)n1 was read as TGFb SMAD3 inh 7.2%, TDP1 cell noCPT inconclusive, HepG2 tox -0.8% and TDP1 cell CPT -9.2%.
N#Cc1ccc(CS(=O)(=O)c2ccccc2)cc1 was read as TDP1 block 7.5%.
For COc1cc(Cl)c(C)cc1NC(=O)c1cnc(N2CCOCC2)c2ccccc12 the results were TGFb SMAD3 inh inconclusive, TDP1 cell noCPT 9.2µM*, HepG2 tox -9.6%, TDP1 cell CPT 10.3µM* and TDP1 block 0.0%.
Screening COc1cc(NC(=O)c2ccc([N+](=O)[O-])o2)ccc1NC(=O)c1ccco1 returned TGFb SMAD3 inh 1.12µM*, TDP1 cell noCPT 0.92µM*, IL-1B inflam inh -26.7, HepG2 tox 3.6%, TDP1 cell CPT 0.651µM* and TDP1 block -20.2%.
Cc1ccc(OCC(=O)Nc2sc3c(c2C#N)CC(C)(C)NC3(C)C)cc1 was read as TGFb SMAD3 inh -14.7%, TDP1 cell noCPT inconclusive, IL-1B inflam inh -11.5, HepG2 tox 3.5%, TDP1 cell CPT inconclusive and TDP1 block 1.2%.
`Cc1c2cnn(-c3ccccc3)c(=O)c2c(C)n1CC(=O)NCc1ccc(Cl)cc1` gave TGFb SMAD3 inh 0.5%, TDP1 cell noCPT -19.2%, HepG2 tox -11.0%, TDP1 cell CPT -26.0% and TDP1 block 2.5%.
CCN1CCN(c2c(Cl)cccc2NC(=O)c2ccco2)CC1 was read as TGFb SMAD3 inh 1.1%, TDP1 cell noCPT inconclusive, IL-1B inflam inh -68.1*, HepG2 tox -5.5%, TDP1 cell CPT -20.7% and TDP1 block 0.0%.
`CC(=O)Nc1cc(C(=O)N2CCCC2)ccc1Sc1ccc(Cl)cc1` gave TGFb SMAD3 inh -2.2%, TDP1 cell noCPT inconclusive, IL-1B inflam inh 2.9, HepG2 tox -10.1%, TDP1 cell CPT 20µM* and TDP1 block 5.0%.
CC(=O)Nc1ccc(NC(=O)c2c([N+](=O)[O-])c(C(C)(C)C)nn2C)cc1 was read as TGFb SMAD3 inh -19.1%, TDP1 cell noCPT inconclusive, HepG2 tox 22.5%, TDP1 cell CPT -27.9% and TDP1 block 4.8%.
Screening CNC(=O)c1ccc2c(c1)N=C(C)c1cc(C)ccc1S2 returned TGFb SMAD3 inh inconclusive, TDP1 cell noCPT 4.61µM*, HepG2 tox -13.5%, TDP1 cell CPT 3.66µM* and TDP1 block 0.0%.
Screening COc1ccc(N(C(=O)Cn2cnc3ccccc32)C(C(=O)NC2CCCCC2)c2ccccc2)cc1 (stereo not given) returned TGFb SMAD3 inh inconclusive, TDP1 cell noCPT inconclusive, IL-1B inflam inh -74.7*, HepG2 tox -6.5%, TDP1 cell CPT 14.6µM* and TDP1 block 0.0%.
Screening O=Cc1ccccc1Cl returned TDP1 block 10.4%.
For Cc1cc(C)c(OCC(=O)N(Cc2ccc(N(C)C)cc2)C2CCS(=O)(=O)C2)c(C)c1 (stereo not given) the results were TGFb SMAD3 inh 8.5%, TDP1 cell noCPT 23.1µM*, IL-1B inflam inh -72.4*, HepG2 tox 10.7%, TDP1 cell CPT -7.4% and TDP1 block 9.6%.
For CCOC(=O)C1=C(CN2CCN(CC)CC2)NC(=O)NC1c1ccc(Cl)cc1 (stereo not given) the results were TGFb SMAD3 inh -5.3%, TDP1 cell noCPT 23.1µM*, HepG2 tox -28.5%, TDP1 cell CPT inconclusive and TDP1 block 2.3%.
`CC(C)(C)OC(=O)NCCCCCc1nnc(SCc2c(F)cccc2Cl)o1` gave TGFb SMAD3 inh -6.6%, TDP1 cell noCPT 20.6µM*, IL-1B inflam inh -0.1, HepG2 tox -12.6% and TDP1 cell CPT -24.1%.
COC(=O)C1=C(C(=O)OC)[C@@H]2N(Cc3ccccc3)c3ccccc3[C@@]23C[C@@H](C(=O)OC)N(C(=O)NCc2ccccc2)C3=C1 was read as TDP1 block 16.2%.
For COCCNC(=S)N(CCc1c(C)[nH]c2ccc(Cl)cc12)Cc1cccnc1 the results were TGFb SMAD3 inh inconclusive, TDP1 cell noCPT 20.6µM*, IL-1B inflam inh inconclusive, HepG2 tox -32.9% and TDP1 cell CPT inconclusive.
For Cc1nc2c(-c3ccccc3)c(C)nn2c(C)c1CCC(=O)NCc1ccc(Cl)cc1 the results were TGFb SMAD3 inh -3.4%, TDP1 cell noCPT inconclusive, HepG2 tox 2.8%, TDP1 cell CPT inconclusive and TDP1 block 4.6%.
For Cc1ccc2sc(N(Cc3cccnc3)C(=O)CCOc3ccccc3)nc2c1C the results were TGFb SMAD3 inh 0.0%, TDP1 cell noCPT 18.4µM*, HepG2 tox -34.5%, TDP1 cell CPT 23.1µM* and TDP1 block -2.6%.
COc1ccc(NC(=O)c2ccc3c(c2)sc2nc(-c4ccc(OC)cc4)cn23)cc1 was read as TGFb SMAD3 inh -29.7%, TDP1 cell noCPT -4.3%, HepG2 tox -1.5%, TDP1 cell CPT -5.5% and TDP1 block 5.2%.
